From PubChem
Most compounds without a hit are left out; they make up all but 9% or so of the library.
ALDH1A1 inh – qHTS Assay for Inhibitors of Aldehyde Dehydrogenase 1 (ALDH1A1). Potency, µM (doses to about 75.3 µM), without a hit: at the top dose activity, negative = inhibition, hits mostly inhibitors. AID 1030, 2008. Aldehyde dehydrogenase 1A1 (Homo sapiens), P00352. Purified ALDH1A1, NADH fluorescence, propionaldehyde substrate. 7.3% of 220,000 active; active means well fitted inhibition curve with a large enough effect, not every such curve was filed as active; inconclusive means small, poorly fitted or top-dose-only effect, or another doubt; inactive means no such curve, though single readings can be large or run the other way;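 further: plate controls were no enzyme wells and a reference inhibitor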
IMPase Li inh – qHTS Assay for Identifying the Cell-Membrane Permeable IMPase Inhibitors: Potentiation with Lithium. CHO-M1 cells, IP1 TR-FRET (IP-One), carbachol + lithium. Potency, µM (doses to about 59.4 µM), without a hit: top-dose activity, negative = IMPase inhibition, hits mostly inhibitors. 0.35% of 210,000 active;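 further: IP1 builds up when IMPase is blocked and the TR-FRET signal falls; plate controls were basal vehicle for no effect and high inhibitor control for full effect; nearly all actives have a fitted effect of over 50% in size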
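IP1 accumulation measured by competitive TR-FRET in lysed CHO-M1 cells after 30 min compound exposure at 37C, with a small lithium addition to potentiate weak responses. Hill-equation AC50 from ratio and donor-channel data.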
HPGD block – qHTS Assay for Inhibitors of HPGD (15-Hydroxyprostaglandin Dehydrogenase); purified HPGD, NADH fluorescence kinetic, PGE2 substrate; 15-hydroxyprostaglandin dehydrogenase [NAD(+)] (Homo sapiens), P15428; 4.3% of 150,000 active; Potency, µM, without a hit: at the highest dose activity change, negative = inhibition, actives largely listed as inhibitors; AID 894, 2007; active means well fitted inhibition curve with a large enough effect, not every such curve was filed as active; inconclusive means small, poorly fitted or top-dose-only effect, or another doubt; inactive means no such curve, though single readings can be large or run the other way
Target sequence (P15428 whole entry, looked up): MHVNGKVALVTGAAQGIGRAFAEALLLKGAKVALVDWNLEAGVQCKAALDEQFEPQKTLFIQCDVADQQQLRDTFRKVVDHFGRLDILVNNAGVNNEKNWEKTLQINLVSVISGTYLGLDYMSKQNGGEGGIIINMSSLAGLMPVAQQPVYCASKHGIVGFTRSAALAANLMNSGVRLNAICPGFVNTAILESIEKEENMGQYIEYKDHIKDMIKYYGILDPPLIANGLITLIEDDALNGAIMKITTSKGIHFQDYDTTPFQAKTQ
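NADH formation kinetics: reaction with 30 uM PGE2 and 1 mM NAD+ (final), 20 nM enzyme, Tris-HCl pH 8 with Tween 20, after 15 min compound preincubation at room temperature. Fluorescence change, last versus first of five reads.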
Lamin A splicing – qHTS Assay for Modulators of Lamin A Splicing | Potency, µM (titrated, usually from 46.1 µM), for the others: at the top dose ratio change, negative = inhibition, actives largely listed as inhibitors | 0.01% of 200,000 active | HeLa LMNA splicing GFP/RFP minigene ratio, 48 h | AID 1487, 2009; active means well fitted inhibition curve with a large enough effect in the signal ratio, with a control signal flat, not every such curve was filed as active; inconclusive means small, poorly fitted or top-dose-only effect, or effect the other way, or a change in a side signal; the % refers to the signal ratio
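S3 HeLa cells stably expressing lamin A-EGFP splicing minigene plus DsRed2, 600 cells/well, 48 h compound exposure at 37C. Laser-scanning cytometry; analysed as GFP (500-530 nm)/RFP (575-640 nm) total intensity ratio; 0.5% DMSO vehicle.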
KinaseGlo FLuc – Counterscreen for Luciferase (Kinase-Glo TM) Inhibition | Kinase-Glo luciferase, ATP luminescence, 8 min | Luciferin 4-monooxygenase (Photuris pensylvanica), Q27757 | Potency, µM (highest dose often 38.3 µM), for the others: at the highest dose activity change, negative = inhibition, most hits filed as inhibitors | 0.28% of 200,000 active; further: nearly all actives have a fitted effect of over 60% in size
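Substrate mix (final 50 mM imidazole pH 7.2, 50 mM KCl, 7 mM MgCl2, 10 uM ATP, 0.01% Tween 20, 0.05% BSA) plus pin-tool compound, then Kinase-Glo detection mix; 8 min ambient, luminescence read.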
The depositor's hits bear a star; ? = inconclusive; . = no result given; [ ] = remark or other dose. Unless noted, the call rests on the fitted dose curve; in most records, active means well fitted curve in the direction sought with a large enough effect; inconclusive means small, poorly fitted or top-dose-only effect, or another doubt; inactive means no such curve, though single readings can be large; an effect the other way counts as inactive or inconclusive. Unless noted, on the % scale 0 is the no-effect control and ±100 the full control effect; potency means the concentration at half of the fitted maximal effect.

SMILES | ALDH1A1 inh | IMPase Li inh | HPGD block | Lamin A splicing | KinaseGlo FLuc
OCCC1CN(Cc2ccc3nsnc3c2)CCN1CCc1ccccc1 (stereo not drawn) | -1% | 11% | . | 7%[46 µM] | 7%
CCC(C)NC(=O)CCSCCC(=O)NC(C)CC (stereo not drawn) | 1% | -10% | -15% | -5% | -1%
CCN(C(=O)c1ccc2c(Cl)c3c(nc2c1)CCC3)c1cccc(C)c1 | ? | 23% | 13µM* | ? | 0%
Cc1cccc(N2CCC(N3CCN(C4CCCCC4)C(CCO)C3)CC2)c1C (stereo not drawn) | 3.5µM* | 3% | . | 10%[46 µM] | -3%
CC1CCN(C(=O)CN2C(=O)c3cccc4cccc(c34)C2=O)CC1 | ? | 4% | . | 6%[46 µM] | -3%
CC(C)(CNc1ccc([N+](=O)[O-])cc1C#N)N1CCOCC1 | 2.2µM* | 20% | . | ? | 5%
O=C(Nc1ccc(Cl)cc1C(F)(F)F)C(Sc1nnc(-c2cccs2)o1)c1ccccc1 (stereo not drawn) | 2.8µM* | . | . | ? | .
CC(C)(C)c1nnc(NC(=S)Nc2ccccc2)s1 | 25µM* | 1% | . | ? | 4%
Cc1ccc(C)c2sc(NC(=O)c3ccc(S(=O)(=O)N4CCC(C)CC4)cc3)nc12 | . | . | . | 5%[46 µM] | .
CCOC(=O)N1CCN(c2c(NCc3ccccc3OC)c(=O)c2=O)CC1 | ? | 2%[38.3 µM] | 16µM* | -12% | -2%
CC(=O)N(c1cccc(C)c1)C1SC(=O)N(c2ccccc2)C1=O (stereo not drawn) | 8.9µM* | . | . | 4% | .
Cc1ccccc1-n1c(=O)c2ccccc2n2cnnc12 | 5% | 14%[38.3 µM] | 2% | -11% | -5%
NC(=O)CSc1ncnc2c1oc1ccccc12 | ? | 13µM* | -29% | -19% | 4%
COc1ccc(N2CCC(CNC(=O)Nc3ccc(Cl)cc3)C2)cc1 (stereo not drawn) | 5.6µM* | -9% | . | ? | 5%
O=C(CCc1ccccc1)Nc1ccc(S(=O)(=O)N2CCCC2)cc1 | 13µM* | 1% | . | . | 2%
O=C(CSc1nnnn1-c1cccc2c1CCCC2)NC1CCCC1 | ? | 9%[38.3 µM] | ? | 10% | 5%
CCOC(=O)CNC1CC(=O)N(c2cccc(Cl)c2)C1=O (stereo not drawn) | 18µM* | 3%[38.3 µM] | 0% | 6% | -2%
COc1ccc(C2NC(=S)N3C(c4ccc(OC)cc4)NC(=S)N23)cc1 (stereo not drawn) | 11µM* | 20%[38.3 µM] | ? | 24% | 2%
CCSc1nnc(NC(=O)c2ccc3ccccc3n2)s1 | ? | 0%[38.3 µM] | -24% | ? | 3%
O=C(NCc1cccs1)O[C@H]1C[C@H]2CC[C@@H]1C2 | 4%[13.5 µM] | -9% | -4% | . | -4%[7.66 µM]
COC(=O)c1cccc(NC(=S)NCc2ccc(Cl)cc2)c1 | -14% | 10% | -26% | -1% | 1%
CCn1c(=O)[nH]c2cc(Cl)c(Cl)cc21 | 7% | -14% | -12% | ? | -1%
NC(=O)c1ccccc1N/C=C/C(=O)c1ccc(Cl)cc1Cl | ? | -10%[38.3 µM] | 13µM* | -11% | 11µM*
O=C1c2ccccc2-c2cc([N+](=O)[O-])c([N+](=O)[O-])cc21 | ? | 11% | -10% | . | -6%[7.66 µM]
COc1ccc(NC(=S)N(Cc2ccc(Cl)cc2)Cc2ccc(C(=O)O)cc2)cc1Cl | 20µM* | -4% | . | ? | -2%
SMILES | ALDH1A1 inh | IMPase Li inh | HPGD block | Lamin A splicing | KinaseGlo FLuc
COc1ccccc1-c1cncnc1NCc1cccnc1 | -1% | 2% | -9% | 9% | 1%
Cn1cnnc1SCC(=O)Nc1sc2c(c1C(N)=O)CCC2 | ? | -8%[38.3 µM] | 18µM* | -1% | -5%
CCN1CCN(C(=O)N2CCOCC2)CC1 | 6% | 3% | . | ? | -1%
COC(=O)c1sc2cc([N+](=O)[O-])cc(SCC(C)C)c2c1N | -16% | -4% | -18% | -5% | 1%
Cn1c(Cl)nc2ccccc21 | 5% | 32%[38.3 µM] | -3% | 14% | 0%
COc1ccc(CCC(=O)Nc2cccc(Cl)c2)cc1 | -11% | -6% | -9% | -2% | -3%
O=[N+]([O-])c1ccc(/C=N/Nc2nc(N3CCOCC3)nc(N3CCOCC3)n2)cc1 | 0% | 5% | . | 18%[46 µM] | 5%
Cc1cc(F)ccc1NCc1cc2c(cc1[N+](=O)[O-])OCO2 | 11µM* | 40%[38.3 µM] | -17% | 15% | 5%
COc1ccc(C2=NN3C(=O)c4c(ccc(OC)c4OC)C3C2)cc1 (stereo not drawn) | ? | -11%[38.3 µM] | -20% | -5% | 1%
CNNC(=S)Nc1cccc(C(F)(F)F)c1 | -1% | . | . | . | .
O=C(Cn1cccc1)N1CCN(C(c2ccccc2)c2ccccc2)CC1 | ? | 26%[38.3 µM] | -15% | -9% | -3%
Cn1c(NC(=O)/C=C\c2ccccc2)cc(=O)n(C)c1=O | ? | -2% | . | 5%[9.22 µM] | -4%
COc1ccccc1CNC(=O)CSc1nc2ccccc2c(=O)n1CCCN1CCOCC1 | 6% | 10% | . | 11%[46 µM] | -2%
O=C(O)COc1ccc(/C=C2\SC(=Nc3ccccc3)N(c3ccccc3)C2=O)cc1 | 18µM* | -11% | . | . | 0%
CN(CC(=O)Nc1ccc(Cl)cc1)c1ccc(S(=O)(=O)N2CCCCC2)cc1[N+](=O)[O-] | 11µM* | 12% | -14% | ? | 2%
CCN(CC)CCN1C(=O)C(=O)/C(=C(/O)c2ccc(F)cc2)C1c1cccnc1 (stereo not drawn) | -4% | 0% | -3% | 1% | -2%
COC(=O)c1ccc(CSc2nc3c([nH]c4ccccc43)c(=O)n2-c2cccc(OC)c2)o1 | . | . | . | -9%[46 µM] | .
COc1ccc2cc(-c3[nH]ncc3CN3C[C@@H]4CCC[C@H]3C4)ccc2c1 | -2% | 6% | . | 8%[46 µM] | -1%
